Screen size: about 99,000 compounds; about 390 (0.39%) were called active. Cut-off read from the data, not from the text of the source: active = TR-FRET ratio above about 2000; inactive = the rest. The list comes from a sample in which actives are over-represented; it also holds similar structures and randomly drawn compounds.

The record followed here is PubChem BioAssay AID1048 (The Scripps Research Institute Molecular Screening Center, 2008).

A short description of this assay: TR-FRET detection interference compounds, artefact control for PPARgamma SRC-3 recruitment agonists, biochemical, TR-FRET ratio (AID 1048). Conditions: TR-FRET artefact counter-screen, PPARgamma/SRC-3 format; at 8 µM; hits give high values.
`CC/C(Cc1ccccc1)=N/NC(=O)CCn1nnc2ccccc21`: the TR-FRET ratio is 1860 (inactive). In the case of `O=C(O)Cc1ccc(-c2ccccc2)cc1` it was 1600 (inactive); in that of `CC(C)NC(=O)c1ccc(Cl)cc1Cl`, 1730 (inactive); in that of `O=C(CCCn1c(=O)c2sccc2n(CC(=O)NCC2CCCO2)c1=O)NCc1ccco1` (stereo unspecified), 1480 (inactive). With `Cc1cc(C(=O)NNC(=O)c2cccc(S(=O)(=O)N3CCOCC3)c2)c2ccccc2n1` the figure was 1670 (inactive); with `CCOC(=O)c1ccc(NC(=O)c2cc(=O)[nH]c3ccccc23)cc1`, 1550 (inactive). On to `COCc1c(C(=O)OCc2c(C)noc2C)oc2ccccc12`, for which the TR-FRET ratio is 1630 (inactive). With `N/C(Cc1ccc([N+](=O)[O-])cc1)=N\OC(=O)C1CCCCC1`, the TR-FRET ratio is 1640 (inactive). Consider `O=C(Nc1ccccc1C(=O)N1CCOCC1)c1ccc(Cl)cc1`, for which the TR-FRET ratio is 1680 (inactive). With `O=C(C1CCN(C2CCN(Cc3cccc4c3OCO4)CC2)CC1)N1CCOCC1` the figure was 1420 (inactive). As to `COc1cc(COCC(O)CN2CCN(Cc3ccc4c(c3)OCO4)CC2)cc(OC)c1OC` (stereo unspecified), the TR-FRET ratio is 1800 (inactive). With `CSCC(=O)N1CCCC(C(=O)c2cc(F)ccc2F)C1` (stereo unspecified) the figure was 1400 (inactive). Take `COc1cc(C(=O)Nc2cc(C(F)(F)F)ccc2N2CCOCC2)ccc1O`: the TR-FRET ratio was 1560 (inactive). With `O=C(CCc1ccccc1)Nc1nn[nH]n1`, the TR-FRET ratio is 1720 (inactive). With `COc1cccc(OC)c1C(=O)NC(=S)Nc1ccc(N2CCOCC2)c(Cl)c1` the figure was 1350 (inactive).

Take `CCC(C)N(C(=O)COC(=O)C1C(C(=O)OC)=C(C)NC(C)=C1C(=O)OC)C1CCS(=O)(=O)C1` (stereo unspecified): the TR-FRET ratio is 1620 (inactive). In the case of `CCOP(=O)(OCC)C(Nc1ccc([N+](=O)[O-])cc1)c1ccc(Cl)cc1` (stereo unspecified) it was 1560 (inactive).

For `CCOC(=O)c1c(C)n(C)c2ccc(OC)c(NS(=O)(=O)CC)c12`, the TR-FRET ratio is 1490 (inactive). In the case of `CCN(CC)CCNc1nc(-c2ccc(OC(F)F)cc2)c(C)s1` it was 1480 (inactive). With `CC1(C)CC(=O)C(C2c3ccccc3S(=O)(=O)c3ccccc32)C(=O)C1` the figure was 1570 (inactive); with `Cc1ccc(S(=O)(=O)N2CCOCC2)cc1NC(=O)CSc1nnc(N)s1`, 1740 (inactive); with `COc1ccc(C2CC(c3cccs3)=NN2C(=O)COC(=O)c2cc3ccccc3cc2O)cc1OC` (stereo unspecified), 1600 (inactive). With `COCCN(C(=S)Nc1ccccc1OC)C1CCN(C(C)C)CC1` the figure was 1690 (inactive). On to `O=C(CSc1ccc(-c2cccs2)nn1)Nc1ccccc1F`, for which the TR-FRET ratio was 1640 (inactive). With `CCc1cccc(CC)c1NC(=O)COc1ccccc1C(=O)c1cc(C#N)c(=O)n(C2CCCCC2)c1` the figure was 1810 (inactive). In the case of `Cc1cccc2nc(CSc3nc4[nH]ncc4c(=O)n3-c3cccc(Cl)c3)cc(=O)n12` it was 1540 (inactive); in that of `C=CCn1c(CNC(=O)c2ccco2)nnc1SCC(=O)c1ccc(OC)cc1`, 1770 (inactive); in that of `Cc1cc(OCC(=O)NC2CCN(C)CC2)ccc1[N+](=O)[O-]`, 1610 (inactive). In the case of `CCOC(=O)C1CCCN(C(=O)/C=C/c2ccc(OC)cc2)C1` (stereo unspecified) it was 1570 (inactive). Consider `CN(C)c1ccc(/C=N/Nc2cc(N3CCOCC3)nc(N3CCOCC3)n2)cc1`, for which the TR-FRET ratio was 2070 (active).

In the case of `Cc1ccc(C(=O)N/C(=C/c2cccs2)C(=O)NCC2CCCO2)cc1` (stereo unspecified), the TR-FRET ratio was 1510 (inactive). With `COc1ccc(C(=O)NNC(=O)c2cc(C)[nH]n2)cc1` the figure was 1480 (inactive); with `CCc1nccn1S(=O)(=O)c1cccc([N+](=O)[O-])c1`, 1700 (inactive). Regarding `CC(=O)Nc1ccc(NC(=O)C(C)n2c3ccccc3c3nc(=O)cc(C)n32)cc1` (stereo unspecified), the TR-FRET ratio is 1620 (inactive). With `COc1ccc(CN2CCCC(CNC(=O)c3ccc(F)cc3)C2)cc1OC` (stereo unspecified) the figure was 1700 (inactive); with `CC(C)(C)NC(=O)CN1CCC(NC(=O)C23CC4CC(CC(C4)C2)C3)CC1`, 1580 (inactive); with `CCC(=O)Nc1sc(C(=O)Nc2ccccc2)c(C)c1C(=O)OC`, 1430 (inactive). With `Cc1ccc(Cl)cc1N1CCN(C(=O)c2cccc3c(=O)c(C)c(-c4ccccc4)oc23)CC1` the figure was 1350 (inactive). In the case of `O=C(O)c1ccc2c3c(cccc13)C(=O)N(OS(=O)(=O)c1ccccc1)C2=O` it was 1490 (inactive); in that of `C/C(=N\Nc1ncc(Cl)cc1Cl)c1cccs1`, 1400 (inactive).

Consider `CN1CCN(S(=O)(=O)c2cccc(C(=O)O)c2)CC1`, for which the TR-FRET ratio was 1540 (inactive). Take `COc1ccc(N2CCN(C(=O)CNS(=O)(=O)c3ccc(C)c(C)c3)CC2)cc1`: the TR-FRET ratio is 1450 (inactive).

For the compound `NC(=O)C[C@@H]1NC(=O)CNC(=O)c2cc([N+](=O)[O-])cc(I)c2NCCC(C(N)=O)NC1=O` (stereo partly specified), the TR-FRET ratio is 1320 (inactive). With `CC(C)(C)NC(=O)COC(=O)c1cc(Cl)ccc1[N+](=O)[O-]` the figure was 1550 (inactive). `CN(CC(=O)N1CCN(c2ccccc2)CC1)S(=O)(=O)c1cccs1`: the TR-FRET ratio was 1700 (inactive). As to `O=C(O)Cc1sc(-c2ccccc2)nc1-c1cccs1`, the TR-FRET ratio is 2530 (active). In the case of `CCOc1ccc(NC(=O)CSc2nc3ccccc3c(=O)n2Cc2cccs2)cc1` it was 1640 (inactive); in that of `Cc1ccc(S(=O)(=O)N(C)c2ccc(OCC(=O)NC3=NCCS3)cc2)cc1`, 1460 (inactive). As for `O=C(COC(=O)c1ccccc1F)Nc1cc(S(=O)(=O)N2CCOCC2)ccc1N1CCCC1`, the TR-FRET ratio is 1600 (inactive).

Consider `CC(=O)c1ccc(NC(=S)N(Cc2ccccc2)C(C)C2CC2)cc1` (stereo unspecified), for which the TR-FRET ratio was 1760 (inactive). `Cc1ccc2nc(-c3cccc(Br)c3)cc(C(=O)Nn3cnnc3)c2c1`: the TR-FRET ratio is 1410 (inactive). Turning to `CCOC(=O)N1CCN(C(=O)Cn2cnc3ccccc3c2=O)CC1`, the TR-FRET ratio was 1650 (inactive).

`COc1cccc(CNC(=O)CCN2C(=S)NC(C)(C)CC2C)c1` (stereo unspecified): the TR-FRET ratio was 1480 (inactive). With `O=C(Nc1ccc(NC(=O)c2ccco2)c(Cl)c1)c1cccc([N+](=O)[O-])c1` the figure was 1700 (inactive); with `CCOc1ccc(NC(=O)c2cc(C)nc3ccccc23)cc1`, 1470 (inactive). With `Cc1c(C(=O)Nc2ccccc2)sc2nc3n(c(=O)c12)CCCCC3` the figure was 1500 (inactive); with `O=C(CCC(=O)NNc1nc2ccccc2c2nc(-c3ccccc3)nn12)NCCCN1CCCC1=O`, 1570 (inactive). In the case of `CC(C)N1CCC(NC(=O)Nc2ccccc2)CC1` it was 1620 (inactive); in that of `CC(=O)c1ccc(S(=O)(=O)Nc2ccc(C(=O)NCC(c3ccccc3)N(C)C)cc2)cc1` (stereo unspecified), 1580 (inactive). As to `CC(=O)C1C(c2ccc(Cl)cc2)c2c(n[nH]c2C)CC1(C)O` (stereo unspecified), the TR-FRET ratio was 1710 (inactive).

Turning to `COCCCNc1nc2c(-c3cccc(C(F)(F)F)c3)nnn2c2ccccc12`, the TR-FRET ratio is 2690 (active).
